Bioassay records from PubChem BioAssay.
Most compounds without a hit are left out; they make up all but 3.1% or so of the library.
HIV Env fusion: inhibitors of HIV-1 Env-driven cell-cell fusion, primary screen, HeLa-JRFL effector, CEM21 target cells, luciferase; inhibition, % at 12.3 µM; 360,000 compounds, 1.1% hits; AID 651610, 2012;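 active means mean replicate inhibition score of at least 50 and every replicate individually at or above 50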
C2C12 statin: suppressors of statin myotoxicity in C2C12 myotubes, primary screen, cell-based, single point, plate reader; C2C12 myotubes + simvastatin, ATP luminescence, 48 h; scaled: DMSO 0, geranylgeraniol control 100; rescue of ATP level, % at 7.49 µM; 330,000 compounds, 0.78% hits;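 active means mean ATP rescue above about 67%, or every replicate alone reaching that limit, limit read from the data, passing the limit was not always enough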;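 further: myotubes were challenged with 10 µM simvastatin during compound exposure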
miR122 inh: miR-122 Renilla sensor signal increase in Huh7, primary screen, miR-122 inhibitor project, cell-based, single point, plate reader; activation (reporter increase), % at 12.5 µM; 340,000 compounds, 0.3% hits; AID 602342, 2012; Huh7 miR-122 Renilla luciferase sensor, 48 h; neutral wells = 0, positive control = 100;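 active means mean replicate activation score at least 90 and every replicate individually at or above 90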;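 further: higher luciferase means less miR-122 activity so hits act as miR-122 inhibitors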
INS-1E GSIS act: GLuc luminescence reporter in INS-1E cells, primary screen for activators of glucose-dependent secretion of insulin | INS-1E GLuc reporter insulin secretion, 2-3 h | activation, % at 16.6 µM | 370,000 compounds, 0.61% hits | AID 743287, 2014;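 active means lowest replicate activation of at least 40%, so every replicate reaches that level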
EWS-Fli inh: EWS/Fli-driven NR0B1 reporter inhibitors, primary screen, A673 cells, NR0B1 luciferase, luminescence, MLPCN library; 350,000 compounds, 0.67% hits; viability-normalised; AID 651661, 2012; inhibition, % at 12.6 µM;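 active means mean inhibition of at least 50% after viability correction, with every replicate also passing that limit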;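 further: firefly luciferase signal divided by Alamar Blue viability fluorescence both relative to DMSO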
PAX8 inh HTS: inhibitors of PAX8-driven TPO luciferase reporter, primary screen, RMG-I cells, single concentration | SteadyGlo, 24 h | inhibition, % at 12.6 µM | 360,000 compounds, 1.2% hits | AID 652154, 2013;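 active means mean replicate inhibition at least 60% with every replicate also reaching 60%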;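 further: luciferase light reporting Pax8 driven TPO promoter activity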
Large screens that a line does not name were inactive; [ ] = remark or other dose.

COc1cc(C)c(C)cc1S(=O)(=O)N1CCCCC1c1cccnc1 (configuration not stated)	INS-1E GSIS act 57 (no result: HIV Env fusion, EWS-Fli inh, PAX8 inh HTS)
O=C(O)CSCC(=O)Nc1ccc(C2CCCCC2)cc1	HIV Env fusion 98 (no result: C2C12 statin, EWS-Fli inh, PAX8 inh HTS)
O=C(COc1ccc2ccccc2c1)NNC(=O)Cc1cccc2ccccc12	C2C12 statin 114 (no result: INS-1E GSIS act, EWS-Fli inh)
CCOC(=O)c1nn(-c2ccc(F)cc2)c2nc(Nc3ccccc3)cc(=O)n12	none (no result: HIV Env fusion, C2C12 statin, miR122 inh, EWS-Fli inh, PAX8 inh HTS)
CC(O)[C@H]1CNC(=O)C(=O)N1CC1CCCCC1 (some centres not stated)	none
CNc1ccc(Br)cc(C(=O)/C=C/c2cc(OC)ccc2OC)c1=O	PAX8 inh HTS 92 (no result: INS-1E GSIS act, EWS-Fli inh)
Cc1ccc(-n2c(SCC(=O)N3CCOCC3)nnc2-c2cccnc2)cc1C	none (no result: HIV Env fusion, INS-1E GSIS act, EWS-Fli inh, PAX8 inh HTS)
CC1(C(=O)NCCc2ccccc2)Cc2c(-c3ccc4c(c3)OCO4)ccnc2O1 (configuration not stated)	EWS-Fli inh 58
Cc1cc(NC(=O)c2ccccc2F)n(-c2nc3ccccc3[nH]2)n1	INS-1E GSIS act 64 (no result: EWS-Fli inh)
C[C@H]1CCCCO[C@H](CN(C)Cc2ccc3c(c2)OCO3)[C@@H](C)CN([C@@H](C)CO)C(=O)c2cc(NS(=O)(=O)c3cccs3)ccc2O1	none (no result: C2C12 statin)
CC(C)C[C@@]12C(=O)N(c3cccc(Cl)c3)C(=O)N1[C@H](c1ccc(Cl)cc1)[C@@H]1C(=O)N(C3CCCCC3)C(=O)[C@@H]12	HIV Env fusion 67 (no result: miR122 inh)
COc1ccc(CN(C)C[C@@H]2OCCCC[C@@H](C)Oc3ccc(NC(=O)Nc4ccc(F)cc4)cc3C(=O)N([C@@H](C)CO)C[C@@H]2C)cc1	none
CC1CN(CC(O)COC(c2ccccc2)c2ccccc2)CC(C)O1 (configuration not stated)	PAX8 inh HTS 120.4 (no result: HIV Env fusion, C2C12 statin, INS-1E GSIS act)
C[C@H]1CN([C@@H](C)CO)C(=O)Cc2cc(NC(=O)Nc3ccc(F)cc3)ccc2O[C@H]1CN(C)Cc1ccc(Oc2ccccc2)cc1	none
O=C1O[C@H](c2ccccc2)[C@H](c2ccccc2)N2[C@H]1[C@@H](C(=O)N1CCCCCCC1)[C@]1(C(=O)Nc3ccc(C#CCCO)cc31)[C@H]2c1ccc(O)cc1	none (no result: C2C12 statin, miR122 inh, INS-1E GSIS act)
CCn1nc(C)cc1-c1nnc(Sc2ncc([N+](=O)[O-])s2)n1C	EWS-Fli inh 69.2, PAX8 inh HTS 78.0
Cc1ccc(NC(=O)CSCC(=O)O)cc1	none (no result: C2C12 statin, miR122 inh)
COc1ccc2c3c(n(C)c2c1)[C@H](CO)N(C(C)=O)CC31CCN(C(=O)c2ccccc2)CC1	none (no result: C2C12 statin, miR122 inh, PAX8 inh HTS)
C/C=C/c1ccc2c(c1)O[C@H](CN(C)C(=O)C1CCC1)[C@H](C)CN([C@@H](C)CO)S2(=O)=O	none (no result: PAX8 inh HTS)
O=C(Nc1nc2ccccc2[nH]1)c1ccccc1OC(F)F	none (no result: EWS-Fli inh)
O=C(CCl)Nc1cccc(-c2cnc3ccccc3n2)c1	none (no result: C2C12 statin, INS-1E GSIS act, EWS-Fli inh)
COCCOC(=O)c1[nH]c2c(c1C)C(=O)CC(c1cccs1)C2 (configuration not stated)	EWS-Fli inh 60.7 (no result: C2C12 statin, miR122 inh)
CN(C)CCNC(=O)c1cccc2nc3cccc(F)c3nc12	EWS-Fli inh 56 (no result: C2C12 statin, miR122 inh)
CO[C@H]1CN(C)C(=O)c2cc(NC(=O)C3CCC3)ccc2OC[C@@H](C)N(C(=O)CN(C)C)C[C@H]1C	none (no result: HIV Env fusion, miR122 inh)
C/C=C/c1ccc(C2[C@H]3CNC[C@@H]2N3S(=O)(=O)c2cccc(OC)c2)cc1 (some centres not stated)	none (no result: HIV Env fusion, C2C12 statin, miR122 inh)
Cc1ccc(S(=O)(=O)N(C)C[C@H]2Oc3cc(-c4cccc(F)c4)ccc3S(=O)(=O)N([C@H](C)CO)C[C@H]2C)cc1	HIV Env fusion 64.1[16.7 µM]
COc1ccc(Cl)cc1C(=O)NNC(=S)NC(=O)c1cc(-c2ccc(Cl)cc2)nc2ccccc12	HIV Env fusion 94 (no result: C2C12 statin, INS-1E GSIS act, EWS-Fli inh, PAX8 inh HTS)
Cn1cnc(S(=O)(=O)N2C[C@H](O)COC[C@H]3O[C@H](CC(=O)NCc4cc(F)cc(F)c4)CC[C@@H]32)c1	none (no result: HIV Env fusion)
C[C@@H]1CN([C@@H](C)CO)C(=O)c2cc(NC(=O)Cn3cnnn3)ccc2O[C@@H]1CN(C)C	none (no result: HIV Env fusion)
COc1ccc(S(=O)(=O)Nc2ccc3c(c2)CC(=O)N([C@H](C)CO)C[C@@H](C)[C@H](CN(C)Cc2ccc(Cl)c(Cl)c2)O3)cc1	C2C12 statin 110
CC(=O)N1c2ccc(S(=O)(=O)N(C)CC(=O)NCc3ccccc3)cc2CC1C (configuration not stated)	none (no result: EWS-Fli inh)
